SMN2 splice up – qHTS Assay for Enhancers of SMN2 Splice Variant Expression | HEK293 SMN2-luciferase splicing reporter, luminescence, 30-36 h | Potency, µM (titrated, usually from 46.1 µM), for inactives: at the highest dose activity change, positive = activation, most hits filed as activators | actives 2.8% (n = 210,000); note: % of control where 0% means no effect; nearly all actives have a fitted effect of over 55% in size
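HEK293 cells carry an SMN2 […]–luciferase reporter in which exon 7 inclusion puts luciferase in frame. Cells were plated 10-12 h before compound addition, then incubated 30-36 h at 37C. ONE-Glo luminescence was read; sodium butyrate at 4.5 mM final served as control.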
NPC1 promoter act – qHTS Assay for NPC1 Promoter Activators; Huh7 NPC1 promoter luciferase reporter, 24 h; Potency, µM (titrated, usually from 9.22 µM), for the others: top-dose activation, hits mostly activators; actives 2.4% (n = 320,000); note: % of control where 0% means no effect; nearly all actives have a fitted effect of over 60% in size
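Luminescence from an NPC1 promoter-driven luciferase reporter in stably transfected Huh7 cells was measured after 24 h compound treatment at 37 °C, followed by 10 min ambient incubation with luciferase detection reagent.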
Luc counter – Counterscreen for Luciferase (Kinase-Glo TM) Inhibition | Luciferin 4-monooxygenase (Photuris pensylvanica), Q27757 | Kinase-Glo luciferase, ATP luminescence, 8 min | Potency, µM (doses to about 38.3 µM), for the others: at the top dose activity change, negative = inhibition, actives largely listed as inhibitors | actives 0.28% (n = 200,000) | AID 1379, 2008; note: % is set by controls: 0 for no effect and ±100 for the full control effect; nearly all actives have a fitted effect of over 60% in size
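Substrate mix (final 50 mM imidazole pH 7.2, 50 mM KCl, 7 mM MgCl2, 10 uM ATP, 0.01% Tween 20, 0.05% BSA) plus pin-tool compound, then Kinase-Glo detection mix; 8 min ambient, luminescence read.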
FLuc counter – qHTS profiling assay for firefly luciferase inhibitor/activator using purifed enzyme and Km concentrations of substrates (counterscreen for miR-21 project). Luciferin 4-monooxygenase (Photinus pyralis), P08659. actives 6.9% (n = 360,000). purified FLuc, Km substrates, luminescence inhibition. AID 588342, 2011. Potency, µM (titrated, usually from 57.5 µM), inactives show top-dose activity change, negative = inhibition, most hits filed as inhibitors;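 note: plate controls were vehicle for no effect and reference inhibitor for full effect; nearly all actives have a fitted effect of over 55% in size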
Target sequence (P08659 whole entry, looked up): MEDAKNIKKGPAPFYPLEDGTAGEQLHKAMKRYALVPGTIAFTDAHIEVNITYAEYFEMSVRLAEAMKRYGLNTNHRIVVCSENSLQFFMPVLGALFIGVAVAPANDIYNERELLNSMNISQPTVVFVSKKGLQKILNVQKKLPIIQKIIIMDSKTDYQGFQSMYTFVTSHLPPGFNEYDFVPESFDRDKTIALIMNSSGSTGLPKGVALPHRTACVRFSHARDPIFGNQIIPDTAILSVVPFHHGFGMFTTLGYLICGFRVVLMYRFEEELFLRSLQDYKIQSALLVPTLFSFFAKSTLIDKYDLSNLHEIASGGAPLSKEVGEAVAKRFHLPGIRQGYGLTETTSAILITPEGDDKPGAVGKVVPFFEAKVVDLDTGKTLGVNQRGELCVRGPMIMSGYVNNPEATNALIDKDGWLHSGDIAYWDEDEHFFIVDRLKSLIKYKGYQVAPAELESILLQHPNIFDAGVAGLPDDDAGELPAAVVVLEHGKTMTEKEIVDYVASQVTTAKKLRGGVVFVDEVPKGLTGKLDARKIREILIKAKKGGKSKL
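Biochemical qHTS of compounds, final roughly 60 µM downward over six points, against 10 nM purified firefly luciferase using Km concentrations of substrates (10 uM D-luciferin, 10 uM ATP) in Tris acetate pH 7.5 buffer; luminescence output.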
ELG1 genotox – qHTS screen for small molecules that induce genotoxicity in human embryonic kidney (HEK293T) cells expressing luciferase-tagged ELG1. HEK293T ELG1-luciferase reporter, luminescence, 16 h. Potency, µM (doses to about 46 µM), for the others: top-dose activity change, positive = activation, most hits filed as activators. actives 1.3% (n = 330,000). AID 504466, 2011; note: % of control where 0% means no effect; nearly all actives have a fitted effect of over 60% in size
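HEK293T cells expressing luciferase-tagged ELG1 were treated with compound or DMSO for 16 hr at 37°C. Luciferase activity was then read after 30 min with ONE-Glo at room temperature; rising signal flags genetic stress.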
Rab9 prom act – qHTS Assay for Rab9 Promoter Activators; Huh7 Rab9 promoter-luciferase reporter, luminescence, 24 h; Potency, µM (doses to about 9.22 µM), without a hit: at the highest dose activation, negative = inhibition, hits mostly activators; actives 2.8% (n = 320,000); note: % of control where 0% means no effect; nearly all actives have a fitted effect of over 60% in size
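Using Huh7 cells stably transfected with Rab9 promoter–luciferase, compounds were incubated 24 h at 37 °C, 5% CO2; luciferase luminescence was read 10 min after reagent addition.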
Active calls of the source: *; ? = inconclusive; nt = not tested or not shown; ! = not active in a repeat; [ ] = dose if it differs, or a comment. An excerpt weighted towards active compounds, which were near 7.5% of everything screened. Calls come from the whole dose curve; as a rule, active = well fitted curve in the direction sought with a large enough effect; inconclusive = small, poorly fitted or top-dose-only effect, or another doubt; inactive = no such curve, though single readings can be large; an effect the other way counts as inactive or inconclusive. Potency is the fitted concentration of half-maximal effect.

SMILES	SMN2 splice up	NPC1 promoter act	Luc counter	FLuc counter	ELG1 genotox	Rab9 prom act
Nc1c(C(=O)N/N=C/c2ccccc2)cnn1-c1ccccc1	nt	1.1µM*	nt	5.4µM*	?	0.63µM*
O=C(C#Cc1ccccc1)c1cccc([N+](=O)[O-])c1	-30%	1%	18%	11µM*	10%	0%
O=C(NC1CCCCC1)c1cc(-c2ccc(Cl)cc2)on1	nt	30%	nt	3%	8%	26%
O=c1[nH]cnc2sc(-c3ccccc3)cc12	16%	20%	-7%	15µM*	19%	?
O=C(N/N=C/c1cccnc1)c1ccc2ccccc2c1O	nt	13%	nt	5.4µM*	?	27%
C=CCOC(=O)N1CCN(c2cccc(C(F)(F)F)c2)CC1	-28%	-2%	-5%	-3%	-1%	?
O=C(c1ccc(Cl)cc1)c1cnc(-c2ccc(Cl)cc2)s1	?	16%	-4%	2%	7%	25%
COc1ccc(CCNC(=O)c2cc(-c3ccccc3)on2)cc1OC	-11%	1%	4%	0%	5%	13%
C/C(=N\NC(=O)c1cc2c(s1)CCC(C)C2)c1ccncc1 (stereo not given)	27%	3%	-1%	9.5µM*	8%	13%
Cc1nnc(NC2=NCCC2)o1	?	-3%	-7%	0%	1%	-6%
CN1CCc2c(sc(/N=C/c3c[nH]c4ccccc34)c2C(N)=O)C1	nt	13%	nt	?	-12%	-1%
CCCCOC(=O)Nc1ccc(N2CCOCC2)cc1	11µM*	?	-1%	15µM*	?	3.2µM*
Cc1ccc2oc(C(=O)N3CCCCCC3)c(C)c2c1	nt	2.2µM*	nt	15µM*	18µM*	nt
Cc1cccc(C)c1OCC(=O)Nc1c(C(=O)c2ccccc2)oc2ccccc12	-13%	nt	nt	2%	nt	nt
COc1cc2cc3c(N)c(C(=O)NCc4ccco4)sc3nc2cc1OC	nt	?	nt	11µM*	?	?
CN1CCCC2(CCN(S(=O)(=O)c3ccccc3)CC2)C1	-4%	nt	3%	nt	nt	nt
N/C(Cc1ccc([N+](=O)[O-])cc1)=N\OC(=O)COc1ccccc1Cl	-3%	0%	0%	-20%	2%	-3%
Cn1c(-c2nonc2N)nc2ccccc21	nt	0%	nt	3%	-5%	-2%
O=C(NCc1ccccc1)c1cccc(COc2cc(Cl)ccc2Cl)c1	13µM*	2.5µM*	4%	?	?	3.2µM*
Cc1c(N)c(=O)n(-c2ccccc2)n1C	4%	-10%	-5%	-1%	-4%	-4%
COc1ccccc1NC(=O)c1ccc(NC(=O)CSc2nncn2C)cc1	4%	-3%	1%	-1%	0%	-2%
COC(=O)[C@]1(C)N[C@H](c2ccc(SC3CCCCC3)c(OC)c2)[C@@H]2C(=O)N(C)C(=O)[C@@H]21	nt	6%	nt	0%	0%	1%
O=C(N/N=C/c1ccccn1)c1ccc(NC(=O)c2cccc([N+](=O)[O-])c2)cc1	1%	6%	0%	?	-4%	9%
CCOc1ccccc1Nc1ncnc2c1cnn2-c1ccccc1	-6%	-1%	2%	-13%	-5%	0%
O=C(Nc1ccccc1F)c1oc2ccccc2c1NC(=O)c1c(F)cccc1F	-5%	nt	nt	-10%	nt	nt
SMILES	SMN2 splice up	NPC1 promoter act	Luc counter	FLuc counter	ELG1 genotox	Rab9 prom act
COc1cc(OC)c(N(C)C(=O)c2nn(C)c3c2CSc2ccccc2-3)cc1Cl	nt	nt	nt	-1%	nt	nt
COc1ccccc1CNC(=O)c1cc(S(=O)(=O)N2CCCCCC2)cn1C	nt	nt	nt	-3%	nt	nt
COc1ccc(/C=C/C(=O)Nc2ccc(-c3nnc4n3CCCCC4)cc2)c(OC)c1	-12%	4%	-1%	27µM*	-7%	1%
O=C(NC(=S)Nc1ccc(Cl)cn1)c1cc([N+](=O)[O-])ccc1N1CCOCC1	nt	-9%	nt	-1%	4%	0%
N#CCn1c(CN2CCCC2)nc2ccccc2c1=O	nt	-5%	nt	-1%	3%	0%
O=C(CSc1ncccn1)Nc1ccc2c(c1)CCC2	nt	-5%	nt	21µM*	4%	23%
N#Cc1ccc(C(=O)Nc2ccc(Cl)c(-c3nc4cc(Cl)ccc4o3)c2)c(F)c1	-15%	nt	nt	-6%	nt	nt
Cc1ccc(C(=O)NCCc2cccs2)cc1	0.5µM*	0.32µM*	-15%	0.85µM*	?	0.1µM*
CCc1ccc(NC(=O)c2ccc(NS(=O)(=O)c3c(C)noc3C)cc2)cc1	1%	nt	nt	?	nt	nt
CCOC(=O)/C=C/c1cnn(-c2ccccc2)c1	nt	?	-4%	15µM*	?	?
Cc1ccc(-c2nc(NC(=O)CSc3ncn[nH]3)ns2)cc1	nt	3%	nt	17µM*	6%	16%
CC1=C(c2ccc(C)cc2)[N+](=O)C(C)(C)N1[O-]	nt	25%	-9%	9.5µM*	?	4µM*
Cc1nc2ccc(NC(=O)c3cc(Cl)ccn3)cc2s1	nt	0.71µM*	nt	1.5µM*	1.3µM*	0.5µM*
O=C(Nc1cnc2ccccn2c1=O)c1ccc(Cl)cc1	35µM*	3.5µM*	-3%	15µM*	?	2.2µM*
CN1C[C@H](c2ccccc2)C(O)([C@]2(c3ccccc3)CN(C)C[C@@H](c3ccccc3)C2=O)[C@H](c2ccccc2)C1 (stereo not given in full)	-10%[9.22 µM]	nt	-5%[7.66 µM]	nt	nt	nt
COc1ccc2c(c1)c(=O)oc1c(C)c(OCC(=O)N3CCc4ccccc4C3)ccc12	-18%	-2%	-7%	-13%	2%	7%
Cc1ccc(N=C2SC(C(=O)O)CC(=O)N2C)cc1C (stereo not given)	nt	-5%	5%	-2%	1%	0%
CCOCCOC(=O)COc1ccc(N2C(=O)c3ccccc3C2=O)cc1	2%	-7%	-5%	19µM*	-7%	-6%
CCOC(=O)Cc1csc(NC(=O)c2cccc(OC)c2)n1	-3%	4%	-1%	?	3%	0%
O=C(CSCc1ccc(Cl)cc1Cl)Nc1ccccc1C(=O)Nc1ccc(C(=O)O)cc1	5%	-5%	2%	19µM*	-3%	-7%
Cn1c(=O)c2ncn(CC(=O)Nc3ccc(N4CCOCC4)cc3)c2n(C)c1=O	-5%	0%	-5%	0%	1%	-2%
Cc1cccc(Nc2nnc(SCc3cn4ccsc4n3)s2)c1	-9%	1%	-9%	17µM*	3%	-1%
Cc1ccc(-c2nn[nH]n2)cc1	1%	-5%	2%	?	1%	-2%
N/C(=N\N=C/c1ccc(Br)cc1)N/N=C\c1ccc(Br)cc1	-8%	1%	0%	11µM*	2%	?
COc1cc(CNCCNC(=O)c2nonc2N)ccc1OCc1ccc(Cl)cc1	-75%	-3%	4%	-1%	4%	-8%
